# Hit rate of the full screen: of about 69,000 compounds, about 8,600 (12%) showed an effect of 50% or more. For the sample, strong results were picked, then their nearest neighbours and some compounds at random.
# System: Plasmodium berghei
# Assay: Screen against P. berghei liver stage (PbLuc), transformed with Luciferase, at 10uM
# Format: functional, HepG2
# Conditions: tested at 10 uM
row,SMILES,INHIBITION [%]
1,CCN(Cc1cnn(C)c1)C[C@H]1CC[C@@H](Cc2cccc(C#N)c2)O1,-15.7
2,Cc1ccoc1C(=O)NCCOc1ccc(C(F)(F)F)cn1,31.7
3,CN1CCCc2cc(CNC(=O)c3ccncc3)ccc21,63.9
4,O=C(O)CCn1ccc(=O)c2ccccc21,35.1
5,NC(=O)C1(Cc2ccc(-c3ccccc3)cc2)CCCNC1 (stereo unspecified),-0.232
6,O=C(C1CC1)N1CCN(Cc2coc(-c3ccc(Cl)cc3)n2)CC1,76.1
7,Cc1cnn(CC2CCCCN2C(=O)Cc2cccc(F)c2)c1 (stereo unspecified),35.9
8,CC(C)COc1cncc(NCc2nnc3ccccn23)n1,64.3
9,O=C(CCN1CCCO1)NC1CCCN(CC2CCCCC2)C1 (stereo unspecified),50.5
10,CCCN1CC(NC(=O)Nc2nc(C)n(C(C)C)n2)CC1=O (stereo unspecified),44.6
11,Cc1cnc2cc(C3CCN(C(=O)c4ccncc4)CC3)[nH]c2n1,38.8
12,CC(=O)N1CCCC2(CCN(c3ccccc3)C2=O)C1 (stereo unspecified),2.58
13,NC(=O)c1ccccc1Oc1cccc(C2CCCNC2)n1 (stereo unspecified),-13.2
14,COc1ccc2c(c1)CCCN2Cc1nc(C)c(C)o1,19.8
15,Cn1cc(N2C(=O)CC[C@@H]3[C@H]2CCN3Cc2ccncc2)cn1,-10.4
16,O=C(c1ccccc1)N1C[C@H]2CCC[C@@]2(COCc2ccncc2)C1,-4.88
17,Cc1csc([C@@H]2C[C@@H]3CCN(C(=O)c4cccn4C)C[C@H]3O2)n1,50.7
18,CSc1ccc(NC(=O)Cn2cc(NC(C)=O)cn2)cc1,33.7
19,COc1cc(N2C[C@@H]3COC[C@]3(COCc3cccc(C)n3)C2)ncn1,63.7
20,CCOc1cc(C)nc(N2CCN(C(=O)c3cc[nH]n3)CC2)n1,40
21,Cc1ccccc1CN(C)C(=O)c1cc(C2CCCN2C)ccn1 (stereo unspecified),34
22,Cn1cccc1CN1CCc2c(nc(-c3ccccn3)[nH]c2=O)C1,6.32

row,SMILES,INHIBITION [%]
1,O=C(CCn1cc(Cl)cn1)N1CCCC(O)(CO)CC1 (stereo unspecified),-15.6
2,O=C(c1ccncc1)N1CCCC2(COCCN(c3ccccc3)C2)C1 (stereo unspecified),-6.82
3,Cc1nc(CN2CCCN(c3nccs3)CC2)no1,-63.3
4,COc1ccc(-c2noc(CN3CC(n4cc(C)cn4)C3)n2)cc1,89.5
5,CCc1ncc2c(n1)CN(Cc1nc(-c3ccccn3)no1)CC2,47.1
6,Cc1nn(-c2ccc(F)cc2)c2[nH]nc(N)c12,46.4
7,COCCCN(CCOC)C(=O)Nc1ccc(C)cc1C,7.9
8,Cn1cc(CN2CCC[C@]3(C[C@@H](Oc4ncccc4F)CO3)C2)cn1,35.5
9,CCNC(=O)[C@@H]1C[C@H](N)CN1Cc1ccc(-c2ccccc2C#N)o1,47.1
10,CCCN(CC(F)F)C(=O)CCc1c(C)nc2cc(O)nn2c1C,4.1
11,CCn1cc(S(=O)(=O)N2CCN(S(=O)(=O)c3ccc(Br)s3)CC2)cn1,41
12,COC(=O)c1sccc1NC(=O)C1CCCN1C(=O)c1ccco1 (stereo unspecified),-62.2
13,OC(COCc1cccs1)Cn1cc(Cl)cn1 (stereo unspecified),75.2
14,COCCN1CC[C@H](O)[C@@H]1Cc1ccccc1,0.79
15,C[C@@H]1CN(C(=O)c2ccccc2F)C[C@]12CCN(CCN(C)C)C2=O,11.2
16,CS(=O)(=O)NCc1noc2c1CN(C(=O)C1CC1)CC2,30.3
17,COCCNc1ccccc1CNC(=O)C1CCCOC1 (stereo unspecified),35.1
18,Cc1csc(CN2CC[C@H]3C[C@H](c4nnc(C)[nH]4)O[C@@H]3C2)n1,23.5
19,CCc1cc(N[C@@H](CO)C(N)=O)n2nc(C)c(C)c2n1,54.4
20,Cc1cc(C)c(CNC(=O)Cc2ccc3c(c2)CCCC3)c(=O)[nH]1,40
21,NC(=O)C1(c2cnccn2)CCCN1Cc1cccc(Cl)c1 (stereo unspecified),15.9
22,CCc1nc(C)ncc1C(=O)N1CCOC(c2nc(C)n[nH]2)C1 (stereo unspecified),23.5

row,SMILES,INHIBITION [%]
1,NC1CCc2nc(-c3cccnc3)nc(Nc3ccc(F)cc3)c2C1 (stereo unspecified),63.85
2,Cc1nc(N(C)CCN(C)C)c2cnn(C)c2n1,29.2
3,CCc1nc(CN(C)C2CCN(CC(=O)N3CCOCC3)C2)no1 (stereo unspecified),22.3
4,COCc1nn(CC2CC2)c2c1CN(Cc1cccs1)CC2,-97.2
5,CCCn1cc(S(=O)(=O)N[C@H]2CN(CC(N)=O)C[C@@H]2C2CC2)cn1,37.7
6,O=S(=O)(NCCn1cc(C2CCCNC2)nn1)c1ccc(Cl)cc1 (stereo unspecified),35.4
7,CCN(CC(=O)Nc1cc(Cl)ccc1C)C(=O)c1ccc(=O)[nH]n1,23.2
8,CCc1ncc2c(n1)CN(C(=O)CNC(=O)C(C)C)C2,10.3
9,CN(CC(=O)N1CCCC1c1ccccn1)Cc1ccccc1 (stereo unspecified),26.6
10,O=C(c1ccccc1-n1cccn1)N1CCC(Nc2cccnn2)CC1,-92.9
11,CC(NC(=O)N1CCN(c2ccccc2O)CC1)c1nncn1C (stereo unspecified),-1.14
12,CCOc1c(F)cccc1C(=O)N(c1cccnc1)C(C)C,55.1
13,CCn1ncc(CN2CCc3nc(-c4cccnc4)nc(O)c3C2)c1C,29.2
14,CCc1cnc(N2C[C@@H]3C[C@H](C(=O)NC)[C@H](C2)O3)nc1,-45.8
15,O=C(c1ccccn1)N1CC[C@H]2[C@H]1CCN2S(=O)(=O)C1CC1,-60.2
16,CCCNc1ccc(C(=O)NCCc2cccc(OC)c2)cn1,25.3
17,CC1CCCCN1c1nc2c(c(=O)[nH]1)CCN(Cc1ccccn1)C2 (stereo unspecified),36.7
18,CC(C)NC(=O)N1CCC2(C1)CN(c1ccsc1)C(=O)CN2C (stereo unspecified),27.9
19,NCCC(=O)N1CCC2(CC1)CN(C(=O)c1ccc(Cl)cc1)CCO2,16.8
20,CCOc1ccc(C(=O)CCC(=O)N(C)Cc2noc(C)n2)cc1C,11.9
21,Cc1cnn(C2CN(CC(=O)N(C)Cc3ccc(C)o3)C2)c1,34
22,OCCNc1cc(-c2ccccc2)ncn1,47.1

row,SMILES,INHIBITION [%]
1,COc1cc(F)cc(NC(=O)NCc2cccc(N(C)C)n2)c1,55.3
2,CN1CCOC(C(=O)Nc2nnc(Cc3ccc(F)cc3)[nH]2)C1 (stereo unspecified),-2.71
3,CN1C[C@@H]2COC[C@]2(C(=O)NCCc2cccs2)C1,34.6
4,CSCC(CCO)NC(=O)Nc1ccc(C)cc1C (stereo unspecified),-7.53
5,Cc1noc(C)c1CC(=O)NCC(C(C)C)N1CCOCC1 (stereo unspecified),58.2
6,CN(Cc1nccn1C)C(=O)c1cccc(CCC(C)(C)O)c1,39.4
7,CC1(C)CNC(=O)CN(C(=O)COc2ccccc2)C1,55.5
8,O=C(NCC1(COc2cnccn2)C[C@@H](O)[C@@H](O)C1)C1CCOCC1 (stereo partly specified),-0.813
9,Cc1cc(C)c(N(CC(O)CNCc2ccccc2)S(C)(=O)=O)c(C)c1 (stereo unspecified),35.1
10,CS(=O)(=O)NCc1cnc2n1CCN(Cc1cccnc1)CC2,15.4
11,CC(C)N1CCc2onc(Cn3cccc3)c2C1,4.02
12,COc1cccc(CNc2cnn(CC(F)F)c2)c1,8.53
13,NC(=O)c1ccc(N2CCN(CCCc3cn[nH]c3)CC2)cc1,-62.8
14,COC(=O)c1ccc(NC(=O)CCNCc2ccco2)cc1,36.5
15,Cc1nccn1[C@@H]1CC[C@@H](NC(=O)CCCn2cncn2)[C@H]1O,25.071
16,CC(C)N1CCC(Cc2cncc(-c3ccccc3C(=O)O)n2)CC1,38.7
17,O=C(c1cc[nH]n1)N1CC[C@@H]2CN(Cc3ccncc3)S(=O)(=O)[C@@H]2CC1,26.5
18,N#Cc1ccc(NCCCOCC2CCCO2)c(F)c1 (stereo unspecified),6.02
19,COC(=O)c1ccc(C(=O)N2CCc3c(ncn3C3CC3)C2)cc1,-36.95
20,CNC(=O)c1cc2c(nc1NCC(C)C)CCN(C)CC2,48.7
21,COc1ccc(CN2CC[C@@H]3[C@H]2CCC(=O)N3c2cnn(C)c2)cc1,61.9
22,CCOc1ncccc1CNC(=O)c1cccc(C)n1,38.25

row,SMILES,INHIBITION [%]
1,Cc1occc1C(=O)N(CCN(C)C)Cc1ccccn1,51.3
2,Cc1nc(N2CCCCC2)ncc1-c1cc(=O)[nH]c(N2CCCC2)n1,68.1
3,Cc1noc(C)c1CN1C[C@H]2CNC[C@H]2C1,-19.2
4,CC(c1ccco1)n1cc(-c2cc(CN3CCCC3)cs2)nn1 (stereo unspecified),5.23
5,CN1CC(=O)N(c2ccsc2)CC12CCN(S(=O)(=O)c1ccccc1)C2 (stereo unspecified),-41.4
6,CN1C(=O)C2(CCN(Cc3nccn3C)CC2)c2ccccc21,-19.6
7,CCCc1ccc(C(=O)N2CCc3c(nc(N(C)C)[nH]c3=O)C2)cc1,23.3
8,CC(=O)N1CC2(CCN(Cc3ccc(Cl)cc3)C2)Cc2ccccc21 (stereo unspecified),57.3
9,CN1CCCC1c1ccnc2nccn12 (stereo unspecified),19.9
10,Cc1cc(N2CCN(C(=O)Cc3ccc4c(c3)OCO4)CC2)cc(C)n1,52.2
11,COCCCNC(=O)c1cc(OC)c2ccoc2c1,-25.7
12,N#Cc1c(N)nc2c(c1-c1cnc(N3CCCC3)nc1)COCC2,-10.7
13,CCn1ccnc1CN(C)c1cc(OC)ncn1,58.2
14,Cc1cccc2nc(-c3nc4c([nH]3)CCCNC4=O)cn12,-176
15,c1ccc(N2CC[C@@H]3CN(Cc4ccncc4)CCO[C@@H]3C2)cc1,65.1
16,CCN(Cc1cccs1)S(=O)(=O)N(C)C(C)C,44.3
17,COc1ccc(Br)cc1S(=O)(=O)N(C)Cc1ccc(N(C)C)cc1,5.76
18,COc1ccc2c(C)c(C(=O)NCCCc3csc(N)n3)oc2c1,43.6

# — ChEMBL document CHEMBL4513216, “Probing the Open Global Health Chemical Diversity Library for Multistage-Active Starting Points for Next-Generation Antimalarials” (ACS Infect Dis, 2020)
